Values joined by “and” are separate entries in the source; they are usually repeats but may differ in a detail not shown here. Identical values can stand only once. About 2,000 (36%) of roughly 5,500 compounds were called active. Not shown: some 18% with an inconclusive outcome. No stated cut-off is given here; in the data, active means normalized growth mostly below about 0.91 (no sharp cut-off); inconclusive means no clear call, values can overlap the other calls; inactive means mostly above about 0.92. The list shows a part of the results.
Assay: chemical genetic growth profiling, strain panel (AID 1159580);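 further: tested at 20 µM; growth read once vehicle control cultures reached saturation at 30 °C; 1 = growth at the plate median or of vehicle wells; lower values mean less growth of the strain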
Settings: S. cerevisiae deletion strains, growth OD

Measured: normalized growth

COC(=O)[C@@]1(C)CCC[C@]2(C)c3ccc(O)c(C(C)C)c3CCC12 (stereo not given in full)
active: locus YAL030W, strain snc1, hits give low values 0.85 | locus YBL061C, strain skt5, hits give low values 0.617 | locus YBR009C, strain hhf1, hits give low values 0.364 | locus YBR021W, strain FUR4, hits give low values 0.646 | locus YBR023C, strain chs3, hits give low values 0.793 | locus YBR229C, strain ROT2, hits give low values 0.875 | locus YBR231C, strain swc5, hits give low values 0.705 | locus YCL011C, strain gbp2, hits give low values 0.652 | locus YCL016C, strain dcc1, hits give low values 0.847 | locus YCL029C, strain bik1, hits give low values 0.804 | locus YDL040C, strain nat1, hits give low values 0.928 | locus YDL074C, strain BRE1, hits give low values 0.174 | locus YDL101C, strain DUN1, hits give low values 0.894 | locus YDL192W, strain arf1, hits give low values 0.344 | locus YDR069C, strain doa4, hits give low values 0.89 | locus YDR101C, strain arx1, hits give low values 0.782 | locus YDR137W, strain rgp1, hits give low values 0.134 | locus YDR159W, strain sac3, hits give low values 0.29 | locus YDR162C, strain NBP2, hits give low values 0.595 | locus YDR195W, strain ref2 0.189 | locus YDR297W, strain sur2, hits give low values 0.566 | locus YDR318W, strain mcm21, hits give low values 0.788 | locus YDR392W, strain spt3, hits give low values 0.283 | locus YDR502C, strain sam2, hits give low values 0.773 | locus YEL061C, strain CIN8, hits give low values 0.803 | locus YER015W, strain faa2, hits give low values 0.793 | locus YER016W, strain bim1, hits give low values 0.825 | locus YER155C, strain BEM2, hits give low values 0.128 | locus YER167W, strain BCK2, hits give low values 0.796 | locus YGL086W, strain mad1, hits give low values 0.729 | locus YGL167C, strain pmr1, hits give low values 0.374 | locus YGL173C, strain kem1, hits give low values 0.832 | locus YGL240W, strain doc1, hits give low values 0.772 | locus YGL248W, strain PDE1, hits give low values 0.828 | locus YHR027C, strain rpn1, hits give low values 0.499 | locus YHR030C, strain SLT2, hits give low values 0.493 and 0.19 | locus YHR079C, strain IRE1, hits give low values 0.502 | locus YHR094C, strain hxt1, hits give low values 0.897 | locus YHR129C, strain ARP1, hits give low values 0.518 | locus YHR142W, strain chs7, hits give low values 0.875 | locus YHR200W, strain rpn10, hits give low values 0.871 | locus YIL066C, strain RNR3, hits give low values 0.65 | locus YIL125W, strain kgd1, hits give low values 0.693 | locus YJL095W, strain BCK1 (second series), hits give low values 0.689 | locus YJL095W, strain BCK1, hits give low values 0.277 and 0.318 | locus YJL129C, strain trk1, hits give low values 0.593 | locus YJL134W, strain LCB3, hits give low values 0.815 | locus YJL164C, strain tpk1, hits give low values 0.78 | locus YJL166W, strain qcr8, hits give low values 0.563 | locus YJL187C, strain SWE1 (second series), hits give low values 0.638 | locus YJL187C, strain SWE1, hits give low values 0.73
inactive: locus YAL021C, strain ccr4, hits give low values 1.08 | locus YAL026C, strain drs2, hits give low values 0.929 | locus YBR171W, strain sec66, hits give low values 0.946 | locus YBR279W, strain paf1, hits give low values 0.941 | locus YCL069W, strain vba3, hits give low values 0.977 | locus YCR088W, strain abp1, hits give low values 0.971 | locus YDL005C, strain med2, hits give low values 0.944 | locus YDL035C, strain GPR1, hits give low values 0.912 | locus YDL185W, strain tfp1, hits give low values 0.956 | locus YDR001C, strain nth1, hits give low values 0.978 | locus YDR334W, strain swr1, hits give low values 0.998 | locus YDR335W, strain msn5, hits give low values 0.965 | locus YDR388W, hits give low values 0.942 | locus YEL003W, strain gim4, hits give low values 0.929 | locus YEL037C, strain rad23, hits give low values 0.988 | locus YEL061C, strain CIN8 (second series), hits give low values 0.981 | locus YER110C, hits give low values 1 | locus YER111C, strain swi4, hits give low values 0.995 | locus YER155C, strain BEM2 (second series), hits give low values 0.891 | locus YFR010W, strain ubp6, hits give low values 0.952 | locus YGL078C, strain dbp3, hits give low values 0.935 | locus YGL227W, strain vid30, hits give low values 0.97 | locus YGL253W, strain hxk2, hits give low values 0.951 | locus YGR135W, strain pre9, hits give low values 0.957 | locus YGR252W, strain gcn5, hits give low values 0.781 | locus YHR013C, strain ard1, hits give low values 1.01 | locus YHR079C, strain IRE1 (second series), hits give low values 0.927 | locus YIL073C, strain SPO22, hits give low values 1.07 | locus YIR030C, strain dcg1, hits give low values 0.954 | locus YJL092W, strain hpr5, hits give low values 0.979 | locus YJL115W, strain asf1, hits give low values 0.976 | locus YJL154C, strain vps35, hits give low values 0.981 | locus YJL168C, strain set2, hits give low values 1 | locus YJR043C, strain POL32, hits give low values 0.955
